# Sampled rows, rich in hits. Any-hit rate of the full collection: about 5.8%.
# KB-3-1 cytotox = qHTS assay for MDR1-selective chemotherapeutics: Primary screen using the parental adenocarcinoma cell KB-3-1; KB-3-1 viability, CellTiter-Glo ATP luminescence, 72 h; Potency, µM (highest dose often 46.1 µM), usual class: cytotoxic; actives 1.4% (n = 400,000); AID 1347075, 2019; also: % is scaled to controls: 0 for no effect and ±100 for the full control effect; nearly all actives have a fitted effect of over 60% in size
#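 KB-3-1 cells, DMEM (no phenol red) + 10% FBS; compound by pin transfer, 72 h, 37 °C. Readout: CellTiter-Glo luminescence after 10 min. Data normalized, curve-fitted.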
# MCF10A rerep = A quantitative high throughput screen for small molecules that induce DNA re-replication in MCF 10a normal breast cells | MCF 10A DNA re-replication, Hoechst nuclear intensity, 48 h | Potency, µM (top dose mostly 46.1 µM), for the others: top-dose activity, positive = re-replication, usual class: activators | actives 2.9% (n = 350,000); also: % of control where 0% means no effect; nearly all actives have a fitted effect of over 50% in size
# 12-LOX inh = Primary qHTS assay for inhibitors of human arachidonate 12S-lipoxygenase (ALOX12): Round 2; purified 12hLO, xylenol orange hydroperoxide absorbance; Potency, µM (series often up to 108 µM), for the others: top-dose activity change, negative = inhibition, usual class: inhibitors; actives 1.1% (n = 580,000); AID 1671190, 2021; also: % is scaled to controls: 0 for no effect and ±100 for the full control effect
# Target sequence (P18054 whole entry, looked up): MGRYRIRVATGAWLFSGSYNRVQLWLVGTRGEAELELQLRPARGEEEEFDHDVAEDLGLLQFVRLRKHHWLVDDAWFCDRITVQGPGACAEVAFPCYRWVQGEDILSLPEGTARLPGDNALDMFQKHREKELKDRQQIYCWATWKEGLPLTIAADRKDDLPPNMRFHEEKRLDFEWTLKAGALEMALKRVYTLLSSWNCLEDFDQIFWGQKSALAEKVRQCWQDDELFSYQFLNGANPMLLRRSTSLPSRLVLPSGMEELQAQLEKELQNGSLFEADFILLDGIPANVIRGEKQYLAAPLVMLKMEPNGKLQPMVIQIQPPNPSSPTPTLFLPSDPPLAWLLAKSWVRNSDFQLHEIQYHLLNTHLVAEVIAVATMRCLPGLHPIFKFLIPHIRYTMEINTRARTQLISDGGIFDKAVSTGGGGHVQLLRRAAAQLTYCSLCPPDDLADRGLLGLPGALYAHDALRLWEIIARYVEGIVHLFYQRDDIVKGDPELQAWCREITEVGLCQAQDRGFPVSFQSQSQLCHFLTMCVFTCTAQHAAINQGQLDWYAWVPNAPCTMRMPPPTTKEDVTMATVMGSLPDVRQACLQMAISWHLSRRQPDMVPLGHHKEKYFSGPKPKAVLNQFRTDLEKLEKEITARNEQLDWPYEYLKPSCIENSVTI
#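 Hydroperoxide product was detected by ferrous iron/xylenol orange as the 573 to 405 nm absorbance ratio. Arachidonic acid at 40 uM (final) was turned over for 30 min at room temperature by 150 nM human 12hLO, pH 7.0 Hepes buffer, after 15 min compound preincubation.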
# KB-V1 cytotox = qHTS assay for MDR1-selective chemotherapeutics: Primary screen using the drug-selected MDR subline cells KB-V1. KB-V1 MDR cells viability, CellTiter-Glo, 72 h. Potency, µM (top dose mostly 46.1 µM), hits mostly cytotoxic. actives 3.4% (n = 400,000). AID 1347076, 2019; also: % is scaled to controls: 0 for no effect and ±100 for the full control effect; nearly all actives have a fitted effect of over 60% in size
#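 KB-V1, DMEM (no phenol red) + 10% FBS; cpd pin-transferred, titration series; 72 h, 37 degrees C; CellTiter-Glo, luminescence. Data normalized, curve-fit.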
# PINK1 expr mod = A Quantitative High throughput Screen to Identify Chemical Modulators of PINK1 Expression | actives 0.2% (n = 410,000) | AID 624263, 2012 | Potency, µM (series often up to 76.6 µM), without a hit: at the top dose activation (PINK1 increase), hits mostly activators | PINK1 immunofluorescence, high-content cytometry, 24 h; active = well fitted activation curve with a large enough effect; inconclusive = small, poorly fitted or top-dose-only effect; cell line not stated here; also: % of control where 0% means no effect; nearly all actives have a fitted effect of over 65% in size
#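 Fluorescence from anti-PINK1 antibody, together with nuclear and cell stains, was scanned on a laser-scanning cytometer. Before staining, stable-line cells were incubated 24 hours with compounds at 5 concentrations; primary antibody 12 h at 10 degrees C.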
# SW480 rerep = A quantitative high throughput screen for small molecules that induce DNA re-replication in SW480 colon adenocarcinoma cells | SW480 DNA re-replication, Hoechst DNA content imaging, 48 h | Potency, µM (series often up to 46.1 µM), without a hit: at the top dose re-replication activation, hits mostly activators | actives 1.8% (n = 340,000) | AID 624297, 2012; also: % of control where 0% means no effect; nearly all actives have a fitted effect of over 55% in size
#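 Readout is total intensity of Hoechst-stained nuclei, excited at 405 nm and collected at 500-530 nm. Compound treatment lasted 48 hr at 37 C in 5% CO2 before staining.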
# Active calls of the source: *; i = inactive; ? = inconclusive; . = no result given; ! = not active in a repeat; [ ] = another dose, or the depositor's remark. Unless noted, calls follow the shape of the dose curve; as a rule, active = well fitted curve in the direction sought with a large enough effect; inconclusive = small, poorly fitted or top-dose-only effect, or another doubt; inactive = no such curve, though single readings can be large; an effect the other way counts as inactive or inconclusive. Potency is read from the fitted curve at half-maximal effect.
SMILES,KB-3-1 cytotox,MCF10A rerep,12-LOX inh,KB-V1 cytotox,PINK1 expr mod,SW480 rerep
NC(=NCCc1c[nH]c2ccccc12)NC(=O)c1ccc(Cl)cc1,i,26%,40µM*,i,1%,17%
CCOC(CCn1c(SCc2cccc([N+](=O)[O-])c2)nc2ccccc2c1=O)OCC,i,15%,-17%,i,5%,6%
COc1ccc(/C=N/NC(=O)c2cccnc2)cc1COc1ccc([N+](=O)[O-])c(C)c1,6.5µM*,2.1µM*,178%,?,2%,12µM*
COc1ccc2nc(NC(=S)N(C)C)sc2c1,21µM*,11%,7.9µM*,3.3µM*,4%,-9%
CC(C)(C)c1ccccc1NC(=S)NC1CCCCC1,i,-4%,40µM*,?,2%,5%
COC(=O)c1cccc(NC(=O)CCc2cc(OC)c(OC)c(OC)c2)c1,i,10%,-2%,i,1%,-45%
CN(C)c1nc(OCCNC(=O)Nc2ccccc2)nc(N(C)C)n1,i,-1%,0%,i,-2%,-10%
COc1ccccc1NC(=O)C(C)OC(=O)c1nn(C)c(=O)c2ccccc12 (centres undefined),.,.,20%,.,.,.
Cc1cccc(C)c1OCC(=O)NCc1nncn1C,.,.,-21%,.,.,.
COc1ccccc1N1CCN(S(=O)(=O)c2ccc3nc(-c4ccccc4)[nH]c3c2)CC1,i,26µM*!,2%,?,4%,-4%
CCc1nnc(NC(=O)C2Cc3ccccc3CN2S(=O)(=O)c2c(C)c(C)cc(C)c2C)s1 (centres undefined),i,?,-20%,10µM*,-2%[38.3 µM],14%
Cc1nc2ccccc2c(=O)n1-c1cccc(NC(=O)c2cccs2)c1,i,-14%,5%,i,-3%,-86%
CCOc1ccc(Cn2c(=O)sc3ccccc32)cc1OC,?,?,0%,12µM*,3%,-6%
O=Cc1s/c(=N\S(=O)(=O)c2ccccc2)n(CCCCl)c1Cl,?,?,?,i,-1%,8.2µM*
CC(=O)NC1CCCc2c1[nH]c1ccc(Cl)cc21 (centres undefined),.,.,7%,.,.,.
O=C(Nc1ccc(-c2noc(CCc3ccccc3)n2)cc1)c1cccnc1,?,16µM*,3%,16µM*,1%,-4%
CC(NC(=O)c1ccc2c(c1)NC(=O)CS2)c1ccc2c(c1)OCO2 (centres undefined),.,.,14µM*,.,.,.
CC(C)OCCCNC(=O)c1cc(=O)[nH]c2ccccc12,.,.,18%,.,.,.
CC(C)(C)c1ccc(/C=N/Nc2ccc(S(=O)(=O)Nc3ccccc3)cc2[N+](=O)[O-])cc1,.,.,37%,.,.,.
CCn1c(SCC(=O)Nc2ccc(C)cc2)nc(O)cc1=O,i,7%,-13%,i,1%,-5%
CN(C(=O)c1cc2ccccc2oc1=O)C(c1ccccc1)c1ccccc1,.,.,-18%,.,.,.
COc1ccc(OC)c(C2C(C(=O)c3cc4ccccc4o3)=C(O)C(=O)N2c2cc(C)on2)c1 (centres undefined),?,8%,?,3.7µM*,-2%,2%
O=[N+]([O-])c1ccc(N/N=C/c2cccnc2)cc1,i,13%,?,i,-1%,?
CC(Sc1nnc(-c2ccncc2)n1C)C(=O)NCC(=O)Nc1ccc(F)c(F)c1F (centres undefined),i,.,16%,i,2%,.
CCOC(=O)c1cccc(NC(=O)CSc2nc3ccccc3c(=O)n2CCOC)c1,i,25%,-15%,4.6µM*,5%[38.3 µM],-1%
SMILES,KB-3-1 cytotox,MCF10A rerep,12-LOX inh,KB-V1 cytotox,PINK1 expr mod,SW480 rerep
COc1cc(OC)cc(-c2cc3ccc(OC)cc3cn2)c1,i,62%,-18%,?,3%,15µM*
COc1ccc(NC(=O)c2cc3cc(Br)ccc3[nH]2)cc1,.,.,0%,.,.,.
CCn1c(C(=O)NCCCc2ccccc2)cc2sccc21,i,14%,2%,?,7%,0%
COc1ccc(/C=C2/Sc3ccc(C(=O)NCCCN4CCOCC4)cc3NC2=O)cc1OC,?,18µM*,-3%,i,0%,21µM*
COc1ccc(NC(=O)C2(C)CCN2C(=O)c2ccc(C(C)(C)C)cc2)cc1OC (centres undefined),15µM*,.,-2%,16µM*,1%,.
COc1ccc(CCC(=O)N2CCN(c3ccc(OC)cc3)CC2)cc1,i,5%,0%,?,-1%,7%
Cc1cccc(-c2nc(Nc3cccc(O)c3)c3ccccc3n2)c1,i,21µM*,?,i,1%,8%
CCN(C(=O)Cc1nc(-c2cccs2)oc1C)c1ccc(F)cc1,.,.,38%,.,.,.
C(=N\NC1=Nc2cccc3cccc1c23)/c1ccccc1,i,?,-15%,i,5%,3%
Cc1c(C#N)c(NC(=O)CCl)n(Cc2ccc(F)cc2)c1C,?,?,-13%,i,-1%,?
CCCCOc1ccc(Br)cc1/C(C)=N/NC1=NCCN1,4.1µM*,10µM*,?,5.8µM*,1%,?
CCC(C)[C@@H](NC(=O)OC(C)(C)C)c1nnc(S(=O)(=O)Cc2cccc(C)c2)o1 (some centres undefined),i,16µM*,14%,i,-5%,?
Cc1c(NS(=O)(=O)c2cccc(C(=O)Nc3cccc(F)c3)c2)c(=O)n(-c2ccccc2)n1C,i,1%,-25%,?,1%,0%
O=C1OC(/C=C/c2ccc(Cl)cc2)=NC/1=C/c1ccco1,i,-9%,40µM*,i,0%,-1%
O=C(NC(c1ccc(Cl)cc1)c1c(O)ccc2ccccc12)c1ccccc1 (centres undefined),?,?,-29%,21µM*,?,?
O=C(Cn1nc(-c2ccccc2)ccc1=O)NCCN1CCN(c2cccc(Cl)c2)CC1,i,-1%,0%,5.8µM*,-4%[38.3 µM],-2%
Cc1c(NCc2nc(-c3ccco3)no2)cccc1-n1cnnn1,.,.,-29%,.,.,.
CCOCCCNC(=S)N(Cc1ccccc1)Cc1nc2ccccc2c(=O)[nH]1,i,6%,-18%,i,1%,2%
O=C(COc1ccc2c(=O)c(Oc3ccc(-c4ccccc4)cc3)coc2c1)NCc1ccccc1,.,.,-16%,.,.,.

# Screening results deposited in PubChem by National Center for Advancing Translational Sciences (NCATS).
